From PMC13494018
A number with no mark means an inactive call. How the calls were made is not given here.

B1: d4r5_design_ppi_429_dldesign_0_cycle0_af2pred (protein)
chain: VEEAKKLGEEYIKKVKEAKDAKEALEIGEKAAKELVEKAKASEDGETAQAYLEAASEVKATALRQARKLEE
B2: Pdl1_binder_AF2_7 (protein)
chain: DKESAAKKAIQLLEIARERVVADPAAAKAFKEAAKLVEVMLKDAGADEEKAEKVEEKAEKAADAYAAGDKETADKYYEEAVELVKEAA
B3: d4r5_design_ppi_378_dldesign_0_cycle0_af2pred (protein)
chain: AAAAAAAARAAMAAQAAANAAKAKEVFDKLAETYPEAKDEAKAKAAEVAAAFAATAAAGGDQAQLTANNNAAQDARSEVIAIANKK
B4: d4r5_design_ppi_473_dldesign_0_cycle1_af2pred (protein)
chain: GEAKRKKAEALLERYKARAEELIEKAKASDYVTAESYAISVETRFTDFAAAAEKDPATKEVAKRAKKVGKEYVEKLKKIAEEKKAAE
B5: Pdl1_binder_AF2_45 (protein)
chain: MIVHIETPTRDLQLFLKLYAEEKGFKVVEAGETSLVIESDLPREKVEKFIRIAEAMGAKVEVEE
B6: Pdl1_binder_AF2_61 (protein)
chain: MYVVVAKGTEQQAKLFALIARDRGHEAEVEGDTAVVKTDDLEEAEKLAELARELGMEAEVIE
B7: d4r5_design_ppi_438_dldesign_0_cycle0_af2pred (protein)
chain: SKEEMERRAEQVEKAVEGAEEEAKEGTPEEALALLRSVLRRAKEVAEESKKYPEVKKRAEKALERAEKIKKELLEK
B8: Pdl1_binder_AF2_2 (protein)
chain: SIEEMVEEMEKLLEEAAKIVPEIKELLEKAKEIAKKAIEIAKKKGNGEAVAKIFRDMAEMTLRAAKFDKKGAENAALLMIKRAEDIAE
B9: Pdl1_binder_AF2_6 (protein)
chain: SDELRVEAVQVAQEASVAIARAERAVAEGDAEEIRRAAEELERAARRAEEQAERLEEAGDKGMAEFLRRVVERAREAAARARRAAEEL
B10: d4r5_design_ppi_490_dldesign_0_cycle0_af2pred (protein)
chain: SKEEEAKKTGKEQVKKVKETAETGTAAETAETAQEARAELNEKAAEAGTEEARKIAEEAKKEIREIVKKKKEEEA
B11: Pdl1_binder_AF2_30 (protein)
chain: MSKRDELLTKALEYLQKATKLVYEHDPETAREIAHHFSKAVADPEKAEEELEKALELAEKAAAEMERGEELRELMEKAKEYVLEYVKL
B12: d4r5_design_ppi_375_dldesign_0_cycle1_af2pred (protein)
chain: AAKEMANELQELIEKLREASSVKDQNEVSKVIKEARKKAKEAIKAYEKDPELGKKLFEEAKEILEKALKKAE
B13: d4r5_design_ppi_400_dldesign_0_cycle1_af2pred (protein)
chain: AAAEAAAKEAAKAKADELLKKAKESYEEAKKNKDNKELVFKYLADIEVKAAQADFLGAKDPYAKEKAKEIEKLAKEAEKILK
B14: d4r5_design_ppi_497_dldesign_0_cycle0_af2pred (protein)
chain: KKEEVRKITEEAIEKMRTVEPEEAVNAVQDAQFEMQGLAPTAETRRKVARLASEAARLVATGEKVEEGIEKLREAGEYLIESL
B15: d4r5_design_ppi_459_dldesign_0_cycle1_af2pred (protein)
chain: DLEALKEKYLKETKAAAEKAAKIDKKVGDELKDLAELIKEGYGVKGNYNKAKALAAKAEADAKKEAALKA
B16: Pdl1_binder_AF2_52 (protein)
chain: IKEKIEELEKKAEEEVEEAKKLDKEEANKKLNKLSTEIYIEAIQVNDEEFRKKAVEILTKIAKESKELGLEEAEKAASSFAEELKEKL
B17: Pdl1_binder_AF2_51 (protein)
chain: MEVIYADTKEEATMKVMEALSRGVAREDILVYLKDAKDAEKLAKVWGVTAKLA
B18: Pdl1_binder_AF2_43 (protein)
chain: SAIEKTKEKIRQLFESAGVEVEDIEVEGDTITVHVKEDTEAARQAALLANVYAEDKVGLKVVLEA
B19: d4r5_design_ppi_400_dldesign_0_cycle0_af2pred (protein)
chain: AAAAAAAKAAAKAAAEKDLKRAEEAYKNAKKNKDNKEIVFKNYAEIETKAARADALAAADPYAAEAAKKIKELAEEAEKILK
B20: d4r5_design_ppi_466_dldesign_0_cycle0_af2pred (protein)
chain: SEAEEILRETVERATAAAAAEDPALAPRVRAAAERAAEIAKSQKSIEAAAGVLEIFADRAAAASPAAAAVAREGARRLEELAK
B21: d4r5_design_ppi_428_dldesign_0_cycle1_af2pred (protein)
chain: AAAAAETAAARERAARDLARAEAAAKAGKADPSKAPLAIAILEGVAERFEFYAKAAGPAAAAVAREAAERAKALAKEL
B22: Pdl1_binder_AF2_13 (protein)
chain: MYVLVAKADENEARFLKLMAEKLGVKAEVEGDIVTFVSDDKEAIEIIRRFLEKEGRVISFEE
B23: Pdl1_binder_AF2_33 (protein)
chain: MEEAKRVAEQMALMMRAAGEEASVEVEGDKITIYYKGDDESLWEVAESVAEKIEEKYGVEVEVVR
B24: Pdl1_binder_AF2_49 (protein)
chain: SKKVRFQAYQASAEVIAKEVGGYVVSTGPDKVVIAAPTEEAAEKARKALDELGKAFGFGYEVFVA
B25: Pdl1_binder_AF2_3 (protein)
chain: MEKAEERKKWLLEKLKELGVEVKEISLDGHVVITGAKSEEALKGAESLVKMFGLFLGVEAKVEVV
B26: d4r5_design_ppi_435_dldesign_0_cycle1_af2pred (protein)
chain: SKSKKEAEKMREATRAFKEAGKAAAAAIASGETGEEAIAAARAKAEEVIKEAKEVGEGAGEFAEMLKENLDKALAAAS
B27: Pdl1_binder_AF2_8 (protein)
chain: YKLVVEAPNEKIAEQIKEIAESIGAKAEIEGMKVVIEADDKQTIEFIKLYAEEKGAKVLEIT
B28: Pdl1_binder_AF2_22 (protein)
chain: YRIAIFFPSREKAEEWAAEARAAGRLVRYLTNLMVVEVDSEEEARAVAAEAEALGAATVFLD
B29: d4r5_design_ppi_384_dldesign_0_cycle1_af2pred (protein)
chain: GITWDELMDIQADAFYYLSEAKKITPEAEAKAKELYQKSLEYYKKAAEYLAKAEEVGPEAKEEAKEYADKAAEEVEKLKKLVEEAKN
B30: d4r5_design_ppi_384_dldesign_0_cycle0_af2pred (protein)
chain: AVTWDEILDIQARANYYLSEAKKLTEEAYKEAKKLYEEARKHYGEAAKYLADAPKVGEEAKKKAAEHAKEAEKLVKELEELVKKAKE
B31: Pdl1_binder_AF2_18 (protein)
chain: DEETRREIAEHLLRVAKKDQGLVDAEIEGDKVRVKAKTEEQYEKGKIAAEAAAAIVGGEAEAEIV
B32: Pdl1_binder_AF2_5 (protein)
chain: EEDLEKLVELARKALEHIKRAAEYSKEDESKMAEELAKAVALASEISKIDVEVAKLVLKAVNAVMKGDRLEEGVKLAEEALKRAEEKK
B33: d4r5_design_ppi_375_dldesign_0_cycle0_af2pred (protein)
chain: KEKEMANKLQEKIEELYSAATPEQQSKVSEKIKEARKAAKEAVKKYKEDEEKGKELFKKAEEILEEGLKEAK
B34: d4r5_design_ppi_438_dldesign_0_cycle1_af2pred (protein)
chain: DLEELKRRAEQVELLVEMAEEEAKTGSKEEALALLNSAIRDAKEVAEEGAAYPEVSERAKAALERAEKIRKELLAS
B35: Pdl1_binder_AF2_12 (protein)
chain: MHRTVTVKNEAEAIAAVIEAYHSGEKLTIVTDSEEIAKKAERLNKQLGGNATFEV
B36: d4r5_design_ppi_466_dldesign_0_cycle1_af2pred (protein)
chain: EEKKKILEEAAKEAAAAAKADNPELAPRVERLAKRAVEIGTKQKSVEAAAGVMENAADQAAAAAPAAAAVLKKGAEELEKLAK
B37: Pdl1_binder_AF2_37 (protein)
chain: SETTLKETAKLIEVMAKDRGEFVKIEAKGDKIVLYTKTEEGAKKINKEGSKLAKSVGVEFEAKVA
B38: Pdl1_binder_AF2_35 (protein)
chain: SLKEKAEKHIEEAEKLAKKVGELADKEKAEKAIELLKKGTPESIVEAIALLDQLAKEEKENKEEVRKLASEAIVAAMKAAALLDAAEE
B39: d4r5_design_ppi_448_dldesign_0_cycle0_af2pred (protein)
chain: MKEKLKKEAKEAEKKMEELIKKIEEANPEAGKVAREAREKGKASPKGREYTNKGISEAGKLAGPEVAPIAQEARQEAAAADAYKKII

What was measured:
[1] = target: control:Baker_PD-L1, Q9NZQ7
control:Baker_PD-L1, Q9NZQ7, sequence (Q9NZQ7 whole entry): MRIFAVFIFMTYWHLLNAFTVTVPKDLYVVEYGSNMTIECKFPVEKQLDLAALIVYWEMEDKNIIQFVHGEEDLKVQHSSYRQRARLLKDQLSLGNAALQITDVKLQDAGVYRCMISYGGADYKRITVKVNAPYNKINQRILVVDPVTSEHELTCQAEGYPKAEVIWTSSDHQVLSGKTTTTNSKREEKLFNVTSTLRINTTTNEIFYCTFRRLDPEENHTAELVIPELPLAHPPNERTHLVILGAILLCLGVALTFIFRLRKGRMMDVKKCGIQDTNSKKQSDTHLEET

VTCN1, Q7Z7D3, sequence (Q7Z7D3 whole entry): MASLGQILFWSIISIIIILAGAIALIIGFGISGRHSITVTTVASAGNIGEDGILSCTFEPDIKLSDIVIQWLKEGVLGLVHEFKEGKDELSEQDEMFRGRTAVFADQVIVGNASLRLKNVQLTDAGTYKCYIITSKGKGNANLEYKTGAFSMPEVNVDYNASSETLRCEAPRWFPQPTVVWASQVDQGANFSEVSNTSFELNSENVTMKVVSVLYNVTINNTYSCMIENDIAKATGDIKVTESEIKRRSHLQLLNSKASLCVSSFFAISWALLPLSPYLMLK

| Binder | binding in a display sort (VTCN1, Q7Z7D3) | binding in a display sort [1] |
| --- | --- | --- |
| B1 | not found | – |
| B2 | – | not found |
| B3 | not found | – |
| B4 | not found | – |
| B5 | – | binds (active) |
| B6 | – | not found |
| B7 | not found | – |
| B8 | – | not found |
| B9 | – | not found |
| B10 | not found | – |
| B11 | – | not found |
| B12 | not found | – |
| B13 | not found | – |
| B14 | not found | – |
| B15 | not found | – |
| B16 | – | not found |
| B17 | – | not found |
| B18 | – | not found |
| B19 | not found | – |
| B20 | not found | – |

| Binder | binding in a display sort (VTCN1, Q7Z7D3) | binding in a display sort [1] |
| --- | --- | --- |
| B21 | not found | – |
| B22 | – | not found |
| B23 | – | not found |
| B24 | – | not found |
| B25 | – | not found |
| B26 | not found | – |
| B27 | – | binds (active) |
| B28 | – | not found |
| B29 | not found | – |
| B30 | not found | – |
| B31 | – | not found |
| B32 | – | binds (active) |
| B33 | not found | – |
| B34 | not found | – |
| B35 | – | not found |
| B36 | not found | – |
| B37 | – | not found |
| B38 | – | not found |
| B39 | not found | – |
